Assay outcomes deposited in PubChem BioAssay by several laboratories.
A selection: hits, their analogues and other compounds. The true share with any hit is near 3.8%.
PrPC surface inh – inhibitors of human cell surface prion protein PrPC, primary screen, cell-based, TR-FRET; TR-FRET read-out; Major prion protein (Homo sapiens), P04156; hit rate 0.43% among 370,000; inhibition, % at 13.8 µM; in the data active = inhibition above about 24%
Mtb hypoxia inh – PubChem AID 1159583. M. tuberculosis hypoxia-regulated fluorescent reporter, fluorescence. fluorescence inhibition, % (no concentration beside the values). hit rate 0.1% among 300,000; in the data active = fluorescence inhibition mostly above about 23%, no sharp cut-off; inactive = mostly below about 17%
FBA Mtb inh – Mtb FBA enzyme inhibitors, primary screen, biochemical, fluorescence, strain H37Rv; Fructose-bisphosphate aldolase (Mycobacterium tuberculosis (strain ATCC 25618 / H37Rv)), …; purified M. tuberculosis FBA, fluorescence read-out; hit rate 2.3% among 360,000; AID 588726, 2011; inhibition, % at 1 µM; in the data active = inhibition above about 27%
Target sequence (P9WQA3 whole entry, looked up): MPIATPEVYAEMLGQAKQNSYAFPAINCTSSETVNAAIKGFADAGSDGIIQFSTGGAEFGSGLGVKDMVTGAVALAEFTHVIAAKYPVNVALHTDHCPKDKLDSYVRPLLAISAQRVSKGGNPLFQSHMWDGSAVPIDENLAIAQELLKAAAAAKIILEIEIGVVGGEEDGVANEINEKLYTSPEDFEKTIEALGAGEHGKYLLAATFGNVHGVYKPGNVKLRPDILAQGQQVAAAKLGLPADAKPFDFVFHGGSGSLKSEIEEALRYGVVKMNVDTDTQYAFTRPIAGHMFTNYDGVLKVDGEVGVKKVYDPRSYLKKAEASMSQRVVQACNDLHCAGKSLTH
Yp Topo-I inh – Yersinia pestis topoisomerase I inhibitors, primary screen, biochemical, cleavage product accumulation, plate reader, single point | DNA topoisomerase I (Yersinia pestis CO92) | Y. pestis Topo-I cleavage product accumulation | activity, % at 10 µM | hit rate 0.064% among 360,000 | AID 504884, 2011; in the data active = activity above about 50%, passing the limit was not always enough; inconclusive = no clear call, values can overlap the other calls
GDH-TPI counter – GDH-TPI coupling enzyme inhibitors, primary screen, artefact control for M. tuberculosis FBA inhibitor project, biochemical, absorbance, full deck; GDH-TPI coupled enzyme counterscreen, NADH absorbance; hit rate 1.2% among 360,000; AID 588335, 2011; inhibition, % at 4.8 µM; in the data active = inhibition above about 30%
PrP 5UTR inh – inhibition of PrP 5' UTR reporter expression; hit rate 0.35% among 340,000; cell-based PrP 5' UTR mRNA reporter, plate reader; inhibition, % (test concentration not listed); in the data active = inhibition above about 52%
PrP UTR cherry – prion 5' UTR mRNA inhibition, cherry-pick retest. AID 504592, 2011. cell-based prion protein 5' UTR reporter, plate reader. inhibition, % at 2.5 µM. shares compounds with PrP 5UTR inh. hit rate 48% among 1,100; in the data active = inhibition above about 54%; inconclusive = no clear call, values can overlap the other calls
Of the large screens only hits and unclear results are named; the others gave an inactive call (follow-up assays come after a bar, where shown).

CC(=O)C[C@H](O)CC(=O)[C@H]1OC(=O)[C@H](C)CCCCc2ccccc21	PrP 5UTR inh 66 | PrP UTR cherry inactive
CN(C)c1cccc(C(=O)OCC(=O)N(Cc2ccccc2)C2CCS(=O)(=O)C2)c1 (stereo unspecified)	PrP 5UTR inh 59.5 | PrP UTR cherry inactive
Cc1ccc(Sc2c(CO)c(-c3ccccc3)nn2C)cc1	PrP 5UTR inh 73.1 | PrP UTR cherry 84.4
Cc1c(C(=O)OCC(=O)N(C)C2CCS(=O)(=O)C2)oc2ccc(Br)cc12 (stereo unspecified)	none
Cc1ccc(S(=O)(=O)N2CCN(S(=O)(=O)N3CCCCC3)CC2)cc1	none
COc1ccc(C(=O)NC(=O)Nc2cc(C)ccn2)cc1	PrP 5UTR inh 61 | PrP UTR cherry 64
Cc1cc(C)c2nc(-c3ccccn3)cc(C(=O)Nc3ccc(S(=O)(=O)Nc4onc(C)c4C)cc3)c2c1	none (no result: PrPC surface inh)
CC(O)C1CN=C(N)N1CC(C)(C)C (stereo unspecified)	none (no result: PrPC surface inh, FBA Mtb inh, Yp Topo-I inh, GDH-TPI counter, PrP 5UTR inh)
COc1cccc(C=CC(=O)Nc2ccc(OC)nc2)c1	none (no result: PrPC surface inh, FBA Mtb inh, Yp Topo-I inh, GDH-TPI counter, PrP 5UTR inh)
COc1cc(C=NNC(=O)c2ccc(CN3C(=O)c4cccc5cccc3c45)cc2)cc(OC)c1O	none (no result: PrPC surface inh, FBA Mtb inh, Yp Topo-I inh, GDH-TPI counter, PrP 5UTR inh)
CC1(C)Cc2c(sc3ncnc(N)c23)CO1	none
CCOC(=O)c1cccc(NC(=O)/C=C/c2ccc3c(c2)OCO3)c1	PrP 5UTR inh 60.4 | PrP UTR cherry inactive
O=C(NN=Cc1ccc(O)cc1)c1[nH]c2ccc(Br)cc2c1-c1ccccc1	none (no result: PrPC surface inh, FBA Mtb inh, Yp Topo-I inh, GDH-TPI counter, PrP 5UTR inh)
Cc1ccc(S(=O)(=O)Oc2ccc(C=N/N=C3/NC(=O)C(CC(=O)O)S3)cc2)cc1 (stereo unspecified)	none (no result: PrPC surface inh, FBA Mtb inh, Yp Topo-I inh, GDH-TPI counter, PrP 5UTR inh)
CN(C)c1ccc(NC(=O)Nc2ccc3c(c2)c(=O)n(C)n3-c2ccccc2)cc1	none (no result: Mtb hypoxia inh, PrP 5UTR inh)
CC(=NNc1ccc([N+](=O)[O-])cc1)c1ccc(-n2nncc2C)cc1	none (no result: PrPC surface inh, FBA Mtb inh, Yp Topo-I inh, GDH-TPI counter, PrP 5UTR inh)
COc1ccc(NC(=O)N(C)C[C@H]2Oc3ccc(NC(=O)Nc4ccc(C(F)(F)F)cc4)cc3C(=O)N([C@H](C)CO)C[C@@H]2C)cc1	PrP 5UTR inh 65 | PrP UTR cherry inactive
Cc1nc2ncccn2c1-c1csc(Nc2ccc(N(C)C)cc2)n1	PrP 5UTR inh 60 | PrP UTR cherry 90
COCCOC(=O)C1=C(C)N=c2sc(=Cc3cccs3)c(=O)n2C1c1cccs1 (stereo unspecified)	none (no result: PrPC surface inh, FBA Mtb inh, Yp Topo-I inh, GDH-TPI counter, PrP 5UTR inh)
O=C(N/N=C/c1c[nH]c2ccccc12)c1[nH]c2ccc(Br)cc2c1-c1ccccc1	PrP 5UTR inh 68.4 (no result: Mtb hypoxia inh) | PrP UTR cherry 87.5
Cc1ccc2c(c1)sc(=NC(=O)c1cccs1)n2C	Yp Topo-I inh inconclusive, PrP 5UTR inh 65 (not shown: Mtb hypoxia inh) | PrP UTR cherry inactive
COc1ccc(Nc2nc(-c3c(C)nc4ncccn34)cs2)cc1	PrP 5UTR inh 65 (no result: Mtb hypoxia inh) | PrP UTR cherry 87
CC1=Nc2cc(C(=O)NCc3ccco3)ccc2Sc2ccc(C)cc21	PrP 5UTR inh 61.3 | PrP UTR cherry 88.3
Cc1ccc2nc(C)c(C(=O)NN=Cc3cccc([N+](=O)[O-])c3)cc2c1	none (no result: PrPC surface inh, FBA Mtb inh, Yp Topo-I inh, GDH-TPI counter, PrP 5UTR inh)
CN(C)c1ccc(/C=C2\SC(=O)N(CCc3nnc(N)s3)C2=O)cc1	GDH-TPI counter 31.6, PrP 5UTR inh 55.6 | PrP UTR cherry 76.3
COc1cc(-c2noc(C)c2C=Cc2cccc([N+](=O)[O-])c2)cc(OC)c1OC	none (no result: PrPC surface inh, FBA Mtb inh, Yp Topo-I inh, GDH-TPI counter, PrP 5UTR inh)
COc1cccc(-c2csc(NC3OC(=O)c4c3ccc(OC)c4OC)n2)c1 (stereo unspecified)	none (no result: PrP 5UTR inh)
Cc1ccc(S(=O)(=O)NCCC(=O)N2CC(C)OC(C)C2)cc1 (stereo unspecified)	PrP 5UTR inh 75.2 | PrP UTR cherry inactive
CC(=O)n1cc(-c2ccncc2)c2ccccc21	PrP 5UTR inh 54.8 | PrP UTR cherry inactive
CC1CCN(C(=O)CN2C(=O)C(=O)c3ccccc32)CC1	none (no result: PrPC surface inh)
COc1ccc(N(CC(=O)NN=Cc2cc(OC)ccc2OC)S(=O)(=O)c2ccccc2)cc1	none (no result: PrPC surface inh, FBA Mtb inh, Yp Topo-I inh, GDH-TPI counter, PrP 5UTR inh)
O=C(NC(=O)c1ccccc1)Nc1ccccn1	PrP 5UTR inh 75 (no result: Mtb hypoxia inh) | PrP UTR cherry 76
CCN(C(=O)c1cc2cc3ccc(C)cc3nc2o1)c1ccc(OC)cc1	none (no result: Mtb hypoxia inh)
COC(=O)C1=C(C(=O)OC)C2Nc3ccccc3[C@@]23CC(C(=O)OC)N=C3N1 (stereo partly specified)	none (no result: PrPC surface inh, FBA Mtb inh, Yp Topo-I inh, GDH-TPI counter, PrP 5UTR inh)
COc1cc2cc(c1Cl)N(C)C(=O)CC(OC(=O)C(C)N(C)C(C)=O)C1(C)OC1C(C)C1CC(O)(NC(=O)O1)C(OC)C=CC=C(C)C2 (stereo unspecified)	PrP 5UTR inh 52.7 (no result: Mtb hypoxia inh) | PrP UTR cherry 92.3
Cc1ccc(Cl)cc1NC(=O)C1CC(=O)Nc2ncnn21 (stereo unspecified)	none
CC[C@]12c3[nH]c4ccccc4c3CCN1C(=O)C(CC(=O)NCCc1ccccn1)C[C@@H]2C(=O)N1CCN(C(=O)c2ccco2)CC1 (stereo partly specified)	PrP 5UTR inh 67 | PrP UTR cherry inactive
COc1cccc(NC(=O)Nc2cccc(C(=O)O)c2)c1	PrP 5UTR inh 62.0 | PrP UTR cherry 62.9
CC(=O)C[C@H](O)CC(=O)[C@@H]1OC(=O)CCCCCc2ccccc21	PrP 5UTR inh 90 | PrP UTR cherry inactive
O=C(O)c1ccc(N/N=C/c2ccc3c(c2)OCO3)cc1	GDH-TPI counter 32.8, PrP 5UTR inh 77.2 (no result: Mtb hypoxia inh) | PrP UTR cherry 64.8
COc1ccc(N2C(=O)c3ccccc3NC23CCC(C)CC3)cc1 (stereo unspecified)	none
CCCCN(CC)CCNC(=S)Nc1ccc2nc(N3CCN(C)CC3)cc(C)c2c1	none (no result: Mtb hypoxia inh)
O=C(CNC(=O)c1ccccc1)NN=Cc1cn[nH]c1-c1ccccc1	none (no result: PrPC surface inh, FBA Mtb inh, Yp Topo-I inh, GDH-TPI counter, PrP 5UTR inh)
COc1ccc(NC(=O)N(C)CC2Oc3ccc(NS(=O)(=O)c4cccs4)cc3C(=O)N(C(C)CO)CC2C)cc1 (stereo unspecified)	none (no result: PrPC surface inh, FBA Mtb inh, Yp Topo-I inh, GDH-TPI counter, PrP 5UTR inh)
O=C1CC(C(=O)Nc2cc(Cl)ccc2Cl)n2ncnc2N1 (stereo unspecified)	PrP 5UTR inh 78.2 (no result: Mtb hypoxia inh) | PrP UTR cherry inactive
Nc1nc(=S)c2[nH]c(=S)[nH]c2[nH]1	none
